# Measurements reported in PubChem BioAssay (EPA / NIEHS).
# “And” between values parts separate entries of the source, which are not always exact repeats. Equal entries are not always repeated. A structure can be active in one record and inactive in another. The source made the active and inactive calls. Rule for the calls: active = hit-call score of the fitted dose curve at least 0.9, where 1 is the maximum; inactive = score below 0.9.
# How the values were obtained:
# Conditions in all cases: primary human HUVEC with PBMC; actives raise or lower the signal
# [1] = read-out: Interleukin-1 alpha (IL1a), IL1A (gene 3552); experiment: BSK_LPS_IL1a: BioMAP Diversity Plus: LPS Assay for Interleukin-1 alpha (IL1a) Biomarker Activity (AID 2283080)
# Summary of the method: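 Primary human HUVEC and PBMC co-culture stimulated with LPS is dosed and harvested at 24 h. Both increases and decreases in ELISA-measured IL-1a are scored relative to DMSO.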
# [2] = read-out: Monocyte Chemoattractant Protein-1 (MCP1), CCL2 (gene 6347); experiment: BSK_LPS_MCP1: BioMAP Diversity Plus: LPS Assay for Monocyte Chemoattractant Protein-1 (MCP1) Biomarker Activity (AID 2283081);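 for AC50: secreted MCP-1 protein quantified by ELISA in culture supernatant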
# Summary of the method: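 Values derive from bidirectional fitting against DMSO of ELISA-measured MCP-1 in a human primary endothelial and mononuclear cell co-culture, 24 h after chemical addition under LPS activation.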
# [3] = BSK_LPS_PGE2: BioMAP Diversity Plus: LPS Assay for Prostaglandin E2 (PGE2) Biomarker Activity (AID 2283082);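 for AC50: secreted prostaglandin E2 measured by ELISA in LPS-stimulated co-culture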
# Summary of the method: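 Primary human endothelial cells and blood mononuclear cells, co-cultured with LPS, receive test chemical; PGE2 ELISA follows at 24 h, with SRB-stained parallel cultures flagging cytotoxicity.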
# [4] = read-out: Macrophage colony-stimulating factor (MCSF), CSF1 (gene 1435); experiment: BSK_LPS_MCSF: BioMAP Diversity Plus: LPS Assay for Macrophage colony-stimulating factor (MCSF) Biomarker Activity (AID 2283083)
# Summary of the method: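 Bidirectional fit versus DMSO of ELISA-measured M-CSF in co-cultured human umbilical vein endothelial cells and PBMC, sampled 24 h after dosing.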
# [5] = read-out: Tissue Factor, F3 (gene 2152); experiment: BSK_LPS_TissueFactor: BioMAP Diversity Plus: LPS Assay for Tissue Factor Biomarker Activity (AID 2283084)
# Summary of the method: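 Read-out: CD142 ELISA, 24 h. System: LPS-driven human endothelial/PBMC co-culture. Analysis: up- or down-signal fitted against DMSO.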
# [6] = read-out: Vascular cell adhesion molecule 1 (VCAM1), VCAM1 (gene 7412); experiment: BSK_LPS_VCAM1: BioMAP Diversity Plus: LPS Assay for Vascular cell adhesion molecule 1 (VCAM1) Biomarker Activity (AID 2283086)
# Summary of the method: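 Measured by ELISA: VCAM-1 in LPS-activated HUVEC/PBMC co-cultures 24 h after treatment. Values reflect bidirectional fitting with DMSO as baseline.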
# [7] = read-out: CD38, CD38 (gene 952); experiment: BSK_SAg_CD38: BioMAP Diversity Plus: SAg Assay for CD38 Biomarker Activity (AID 2283087)
# Summary of the method: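 Measures CD38 on a human endothelial/PBMC co-culture driven by SEB and TSST-1, 24 h after compound exposure, using ELISA with fluorescence detection; DMSO defines baseline for bidirectional curve fitting.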
# [8] = read-out: CD40, CD40 (gene 958); experiment: BSK_SAg_CD40: BioMAP Diversity Plus: SAg Assay for CD40 Biomarker Activity (AID 2283088)
# Summary of the method: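 Endpoint derived by fitting increases or decreases versus DMSO controls. CD40 is detected by fluorescence ELISA in a human vascular co-culture of endothelium and PBMC at 24 h.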
# [9] = read-out: CD69, CD69 (gene 969); experiment: BSK_SAg_CD69: BioMAP Diversity Plus: SAg Assay for CD69 Biomarker Activity (AID 2283089);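 for AC50: cell surface CD69 protein quantified by ELISA with fluorescence detection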
# Summary of the method: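 ELISA, fluorescence read-out: CD69 on human umbilical vein endothelial cell + PBMC co-culture, 24 h post-dosing. Gain or loss of signal fitted bidirectionally against DMSO baseline.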
# [10] = read-out: Tumor necrosis factor (Homo sapiens) (UniProt P01375); experiment: BSK_LPS_TNFa: BioMAP Diversity Plus: LPS Assay for Tumour Necrosis Factor alpha (TNFa) Biomarker Activity (AID 2283085);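 for AC50: TNFa protein level quantified by ELISA in the co-culture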
# Summary of the method: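 ELISA-based TNFa endpoint in a human endothelial–PBMC co-culture sampled 24 h post-exposure. Curves were fitted in both directions using DMSO as baseline of activity.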
# Chain of Tumor necrosis factor (Homo sapiens) (P01375 whole entry, looked up): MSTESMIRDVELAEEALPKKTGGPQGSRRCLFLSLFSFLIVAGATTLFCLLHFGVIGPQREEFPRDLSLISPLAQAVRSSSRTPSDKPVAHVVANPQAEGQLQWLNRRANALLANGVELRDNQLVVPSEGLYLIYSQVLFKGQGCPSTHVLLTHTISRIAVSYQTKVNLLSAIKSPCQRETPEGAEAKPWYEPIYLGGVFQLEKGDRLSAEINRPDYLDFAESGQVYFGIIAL
compound,measurement,setting,value
O=C1c2c(O)ccc(Nc3ccc(CCO)cc3)c2C(=O)c2c([N+](=O)[O-])ccc(O)c21,outcome,[1],inactive
same,AC50,[2],20 µM (active)
same,AC50,[3],29.4 µM (active)
same,AC50,[4],7.53 µM (active)
same,AC50,[5],3.97 µM (active)
same,AC50,[6],20 µM (active)
same,AC50,[7],20 µM (active)
same,AC50,[8],25.9 µM (active)
same,AC50,[9],14.2 µM (active)
C[C@]12CC[C@H]3C(=CCc4cc(O)ccc43)[C@@H]1CCC2=O,outcome,[1],inactive
same,outcome,[2],inactive
same,outcome,[3],inactive
same,outcome,[4],inactive
same,outcome,[5],inactive
same,outcome,[6],inactive
same,outcome,[7],inactive
same,outcome,[8],inactive
same,outcome,[9],inactive
C=C(C)C(=O)OCC(F)(F)C(F)(F)C(F)(F)C(F)F,outcome,[1],inactive
same,outcome,[2],inactive
same,outcome,[3],inactive
same,AC50,[4],0.646 µM (active)
same,outcome,[4],inactive
same,outcome,[6],inactive
same,outcome,[7],inactive
same,outcome,[8],inactive
same,outcome,[9],inactive
CNS(=O)(=O)C(F)(F)C(F)(F)C(F)(F)C(F)(F)C(F)(F)C(F)(F)C(F)(F)C(F)(F)F,AC50,[1],5.38 µM (active)
same,outcome,[1],inactive
same,outcome,[2],inactive
same,outcome,[3],inactive
same,outcome,[4],inactive
same,outcome,[6],inactive
same,outcome,[7],inactive
same,outcome,[8],inactive
same,outcome,[9],inactive
Cc1ccc(O)c(-n2nc3ccccc3n2)c1,outcome,[1],inactive
same,outcome,[2],inactive
same,outcome,[3],inactive
same,outcome,[4],inactive
same,outcome,[5],inactive
same,AC50,[10],1.8 µM (active)
same,outcome,[6],inactive
same,outcome,[7],inactive
same,outcome,[8],inactive
same,outcome,[9],inactive
O=C(O)C(F)(F)C(F)(F)C(F)(F)OC(F)(C(F)(F)F)C(F)(F)F,outcome,[1],inactive
same,outcome,[2],inactive
same,outcome,[3],inactive
same,outcome,[4],inactive
same,outcome,[5],inactive
same,outcome,[6],inactive
same,outcome,[7],inactive
same,outcome,[8],inactive
same,outcome,[9],inactive
C=CC(=O)OCC(F)(F)C(F)(F)C(F)(F)COC(=O)C=C,AC50,[1],15.5 µM (active) and 12.1 µM (active)
same,AC50,[2],18.8 µM (active) and 16.1 µM (active)
same,AC50,[3],8.09 µM (active) and 8.04 µM (active)
same,AC50,[4],14.9 µM (active) and 8.27 µM (active)
same,AC50,[5],21.9 µM (active) and 20.2 µM (active)
same,AC50,[6],15.1 µM (active) and 8.51 µM (active)
same,AC50,[7],14.2 µM (active)
same,AC50,[8],16.3 µM (active) and 12.2 µM (active)
same,AC50,[9],8.7 µM (active) and 8.29 µM (active)
OCC(F)(F)C(F)(F)C(F)(F)CO,outcome,[1],inactive
same,outcome,[2],inactive
same,outcome,[3],inactive
same,outcome,[4],inactive
same,outcome,[5],inactive
same,outcome,[6],inactive
same,outcome,[7],inactive
same,outcome,[8],inactive
same,outcome,[9],inactive
CCN(CC)c1ccc(N=Nc2ccccc2)cc1,AC50,[1],34.4 µM (active)
same,AC50,[2],31.9 µM (active)
same,outcome,[3],inactive
same,AC50,[4],20 µM (active)
same,outcome,[5],inactive
same,outcome,[6],inactive
same,AC50,[7],27.5 µM (active)
same,AC50,[8],14.2 µM (active)
same,AC50,[9],14.3 µM (active)
NCC(F)(F)C(F)(F)C(F)(F)C(F)(F)C(F)(F)C(F)(F)F,outcome,[1],inactive
same,AC50,[2],19.9 µM (active)
same,outcome,[2],inactive
same,outcome,[3],inactive
same,outcome,[4],inactive
same,outcome,[6],inactive
same,outcome,[7],inactive
same,outcome,[8],inactive
same,outcome,[9],inactive
O=C=Nc1cccc2c(N=C=O)cccc12,outcome,[1],inactive
same,outcome,[2],inactive
same,outcome,[3],inactive
same,outcome,[4],inactive
same,outcome,[5],inactive
same,outcome,[6],inactive
same,outcome,[7],inactive
same,outcome,[8],inactive
same,outcome,[9],inactive
CC1=CC2C3C=CC(C3)C2C1C (stereo not drawn),outcome,[1],inactive
same,outcome,[2],inactive
same,outcome,[3],inactive
same,outcome,[4],inactive
same,outcome,[5],inactive
same,outcome,[6],inactive
same,outcome,[7],inactive
same,outcome,[8],inactive
same,outcome,[9],inactive
OCC(O)CC(F)(F)C(F)(F)C(F)(F)C(F)(F)C(F)(F)C(F)(F)C(F)(F)C(F)(F)F (stereo not drawn),outcome,[1],inactive
same,outcome,[2],inactive
same,outcome,[3],inactive
same,outcome,[4],inactive
same,outcome,[5],inactive
same,outcome,[6],inactive
same,outcome,[7],inactive
same,outcome,[8],inactive
same,outcome,[9],inactive
O=C=NCc1cccc(CN=C=O)c1,outcome,[1],inactive
same,outcome,[2],inactive
same,outcome,[3],inactive
same,outcome,[4],inactive
same,outcome,[5],inactive
same,outcome,[10],inactive
same,outcome,[6],inactive
same,outcome,[7],inactive
same,outcome,[8],inactive
same,outcome,[9],inactive
OCCCCC(F)(F)C(F)(F)C(F)(F)C(F)(F)F,outcome,[1],inactive
same,outcome,[2],inactive
same,outcome,[3],inactive
same,outcome,[4],inactive
same,outcome,[5],inactive
same,outcome,[6],inactive
same,outcome,[7],inactive
same,outcome,[8],inactive
same,outcome,[9],inactive
O=S(=O)(O)CCC(F)(F)C(F)(F)C(F)(F)C(F)(F)C(F)(F)C(F)(F)C(F)(F)C(F)(F)F,AC50,[1],47.3 µM (active) and 44.8 µM (active)
same,outcome,[2],inactive
same,AC50,[3],30 µM (active) and 40.9 µM (active)
same,AC50,[4],51.4 µM (active)
same,outcome,[4],inactive
same,outcome,[5],inactive
same,AC50,[6],5.95 µM (active)
same,outcome,[6],inactive
same,AC50,[7],15.6 µM (active)
same,outcome,[7],inactive
same,outcome,[8],inactive
same,outcome,[9],inactive
Cc1ccc(S(=O)(=O)C(I)I)cc1,AC50,[1],1.92 µM (active)
same,AC50,[2],3.77 µM (active)
same,outcome,[3],inactive
same,AC50,[4],2.3 µM (active)
same,AC50,[5],3.07 µM (active)
same,AC50,[6],3.03 µM (active)
same,AC50,[7],2.99 µM (active)
same,AC50,[8],2.98 µM (active)
same,AC50,[9],3.25 µM (active)
